For 46 molecules, activation results are on record in PubChem BioAssay AID624414 (National Center for Advancing Translational Sciences (NCATS), 2012).

Structures are written as SMILES. About 480 (0.12%) of roughly 410,000 compounds were called active. What follows is part of a selection rich in actives, with near analogues and random picks from the rest. Unmarked numbers belong to inactive results. Cut-off read from the data, not from the text of the source: active = activation above about 50%; inconclusive = mostly about 30% to 49%; inactive = weaker than that.

Mucolipin-1 (Homo sapiens), sequence (Q9GZU1 whole entry, looked up, the tested form may be a part): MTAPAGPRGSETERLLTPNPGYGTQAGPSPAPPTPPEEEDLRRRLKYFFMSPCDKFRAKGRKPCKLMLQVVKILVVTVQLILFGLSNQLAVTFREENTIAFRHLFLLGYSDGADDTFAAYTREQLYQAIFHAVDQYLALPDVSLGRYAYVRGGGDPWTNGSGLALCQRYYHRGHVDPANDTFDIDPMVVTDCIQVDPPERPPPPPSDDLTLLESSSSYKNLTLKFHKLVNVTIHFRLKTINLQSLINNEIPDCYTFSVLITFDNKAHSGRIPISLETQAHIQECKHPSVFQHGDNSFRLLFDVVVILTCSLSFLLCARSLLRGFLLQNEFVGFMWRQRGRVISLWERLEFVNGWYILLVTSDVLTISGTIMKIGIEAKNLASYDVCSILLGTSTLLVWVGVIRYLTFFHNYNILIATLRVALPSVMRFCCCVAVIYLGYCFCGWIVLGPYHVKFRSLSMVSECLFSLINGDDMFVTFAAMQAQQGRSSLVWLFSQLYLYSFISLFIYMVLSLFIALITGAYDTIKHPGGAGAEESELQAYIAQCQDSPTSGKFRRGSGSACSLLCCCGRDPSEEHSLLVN

The assay addresses Mucolipin-1 (Homo sapiens) (UniProt Q9GZU1). Briefly: qHTS for Agonists of the Human Mucolipin Transient Receptor Potential 1 (TRPML1). Note: 0% is about no effect. As to conditions: TRPML1-expressing cells, Ca2+ dye fluorescence, FDSS; active compounds read high. The text has this: Mutations of human Mucolipin transient receptor potential 1 (TRPML1) cause type IV mucolipidosis (ML4), a devastating neurodegenerative disease in young children. […] Currently, there is no treatment for ML4. […] Under physiological conditions, TRPMLs regulate membrane trafficking by transducing information about PI(3,5)P2 levels into changes in juxtaorganellar Ca2+, thereby triggering membrane fusion/fission events in the late endocytic pathways (endolysosomal trafficking). In addition, TRPML1 mediates release of Fe2+ from late endosomes and lysosomes, which is essential for cellular iron metabolism. Thus, impaired ion (Ca2+ and Fe2+) homeostasis underlies lysosomal dysfunction and ML4 phenotypes. In ML4 cells, the problem is twofold. First, defective Ca2+-dependent membrane trafficking due to TRPML1-deficiency causes accumulation of lipids and other bio-materials in the lysosome. The second strike comes from the lysosomal iron overload (due to impairment of TRPML1's Fe2+ conductivity), which converts the accumulated materials into the nondegradable (resistant to lysosomal degradation) lipofuscin (also called aging pigment) in the lysosome. Lipofuscin accumulation dramatically compromises the functions of lysosomes.
Niemann-Pick type C (NPC) disease is another lysosome storage disease (LSD) with severe neurodegeneration during the childhood. Currently, there is no cure for NPC. […] Thus, TRPML1 is likely to be an essential regulator of lysosome ion homeostasis. We specifically hypothesize that stimulating TRPML1's Fe2+/Ca2+ channel activity in the lysosome using synthetic agonists can alleviate neurodegeneration associated with ML4 or NPC.
To this end, a high throughput screen was developed in a miniaturized format to screen against the Molecular Libraries Small Molecule Repository (MLSMR) to find small molecules that act either as inhibitors or agonist against the TRPML1 channel.
NIH Chemical Genomics Center [NCGC]
NIH Molecular Libraries Probe Centers Network [MLPCN]
Assay Submitter (PI): Haoxing Xu, University of Michigan Ann Arbor
TRPML1-DL cells are dissociated from flasks, counted and, brought up to a density of 500,000 cells per mL of media containing a 1X Tet inducer. Using a Multidrop Combi, 3uL of this cell solution is dispensed to each well of a 1536 TC treated, black, clear bottom hi base plate for a final cell density of 1,500 cells per well. The assay plates are incubated overnight (approximately 16 hours) at 37 degrees C and 5% CO2. Using a Multidrop Combi, 2uL of ABD Ca8 no wash dye plus quencher is added to each well. The assay plates incubate at room temperature in the dark for 45-90 minutes. The assay plate is read on the FDSS using the following protocol: 10 second baseline read, 23nL of compounds and controls are added using 1536 pintool, agonist read for 110 seconds, 1 uL EC80 addition (4uM final 54-4 diluted in media), antagonist read for 110 seconds.
On to `O=C(Nc1ccccc1)c1ccccc1OCc1ccccc1`, for which the activation is 0.0539%. The same measure for `Cc1csc[n+]1CCC1CCCCC1`: 0.413%; for `O=C(Nc1ccccc1C(F)(F)F)c1nc(S(=O)(=O)Cc2ccccc2F)ncc1Cl`: 0.0634%; for `CC(C)c1ccc(NC(=O)Cn2nnc(C(=O)NCCc3ccccc3)c2N)cc1`: 1.91%. The same measure for `Cc1cc(C)cc(NC(=O)N(C)Cc2ccccc2)c1`: 0.932%; for `CCOC1=C2[C@@H](CN(S(=O)(=O)c3ccc(C)cc3)[C@H]2c2ccccc2F)[C@H]2C(=O)N(Cc3ccccc3)C(=O)[C@H]2C1`: 1.29%; for `CCCN1CCC(=O)N(C(CSc2ccc(C)cc2)Cc2ccccc2)CC1` (stereo unspecified): 1.24%. The same measure for `C(=Nc1ccc(/C=C/c2ccnc3ccccc23)cc1)c1cc2c3c(c1)CCCN3CCC2`: 1.62%. Consider `COc1ccc(Br)cc1C1C2C=CCC(C)C2C(=O)N1Cc1ccccc1` (stereo unspecified), for which the activation was 1.3%. The same measure for `Cc1ccc(CNC(=O)c2cccc3c2C(=O)c2ccc(N4CCC(C)CC4)cc2S3(=O)=O)cc1`: 66.9% (active); for `CSc1n[nH]c(-c2ccco2)n1`: -0.16%; for `OCCNc1ncnc2oc(-c3ccco3)c(-c3ccco3)c12`: 0.995%.

Regarding `CCOc1cc2[nH]c(=O)n(Cc3ccc(C(=O)NCCN(CC)CC)cc3)c(=O)c2cc1OCC`, the activation is -0.328%. The same measure for `OC(CBr)C[n+]1cccc2cc(Br)ccc21` (stereo unspecified): 1.14%; for `CCCCOc1ccc(C(=O)NO)cc1`: -0.809%.

Regarding `Cc1nn(C)cc1N1C(=O)c2cccc3c(N)ccc(c23)C1=O`, the activation is 66.8% (active). With `C[N+]1(CC(=O)c2cccs2)CCOCC1` the figure was -0.317%; with `CCC(C)N(c1ccc(/C=C/c2ccnc3ccccc23)cc1)C(C)CC` (stereo unspecified), 18.2%; with `Cc1ccc(Cn2cnc3c(cnn3C(C)(C)C)c2=O)c(F)c1`, 1.07%. With `CN1CCN(/[N+]([O-])=N/Oc2ccc([N+](=O)[O-])cc2[N+](=O)[O-])CC1` the figure was 1.19%; with `C/C=C/NNC(=O)Cc1ccc(OC)cc1`, -0.93%; with `Cc1nc(N2CCN(c3ccccn3)CC2)c2c(C)c(C(=O)Nc3ccc(F)c(Cl)c3)sc2n1`, -0.23%. For `COc1ccccc1CNc1nccn(-c2ccc(F)cc2)c1=O`, the activation is 0.564%. The same measure for `CC(=O)c1ccc[n+](C(C)CCC(C)[n+]2cccc(C(C)=O)c2)c1` (stereo unspecified): -0.159%; for `CC(C)(C)C1CCC(NC(=O)c2cnn3c2NC(=C2CC2)C=C3C(F)F)CC1` (stereo unspecified): -1.12%; for `COc1ccc(/C=C/c2ccnc3ccccc23)cc1OC`: -0.507%. With `O=C1c2ccccc2S(=O)(=O)c2cc(N3CCN(c4ccccn4)CC3)ccc21` the figure was -0.448%; with `COc1cc2nc(C#Cc3nc4cc(OC)c(OC)cc4[nH]3)[nH]c2cc1OC`, -0.266%; with `COc1ccc(/C=C(/NC(=O)c2ccc(C)cc2)c2nc3ccccc3[nH]2)cc1OC`, 50.1% (active).

For the molecule `Cc1cccc(N2CCN(C(=O)CCn3c(=O)c4cccn4c4cccnc43)CC2C)c1` (stereo unspecified), the activation was 0.62%. The same measure for `C=C1C=C(C)n2ncc(C(=O)Nc3ccccc3O)c2N1`: -0.539%; for `COc1ccc(/C=C/c2ccccn2)cc1OC`: -0.792%; for `O=C(Nc1ccc([N+](=O)[O-])cc1)c1cnn2c1NC(=C1CC1)C=C2C(F)F`: -0.353%. Take `Clc1cccc[n+]1CCCC[n+]1ccccc1Cl`: the activation was -0.384%.

As to `Cc1c(CCO)sc[n+]1CC(=O)c1ccc2ccccc2c1`, the activation is -0.38%.

For the molecule `CC(=O)c1ccc(NS(=O)(=O)c2ccc(-c3cc(C)no3)s2)cc1`, the activation is -0.182%. With `O=C(O)C1=C/C(=C/C=[N+]2c3cc(O)c(O[C@H]4OC(CO)[C@@H](O)[C@@H](O)[C@@H]4O)cc3C[C@@H]2C(=O)[O-])C[C@H](C(=O)O)N1` (stereo partly specified) the figure was -0.0321%; with `OC(CBr)CN1CCCCC1` (stereo unspecified), -0.38%. With `OC(Cc1ccc2ccccc2n1)c1ccc(Cl)c(Cl)c1` (stereo unspecified) the figure was 0.0951%; with `CCOc1ccc2oc(=O)cc(CN3CCN(C(=O)c4ccc(F)cc4)CC3)c2c1`, 0.651%; with `CN(C)c1ccc(C=Nc2ccc(/C=C/c3ccnc4ccccc34)cc2)cc1`, 1.17%.

Turning to `Cc1cc2nc3c(=O)n(Cc4ccccc4)c(=O)[nH]c3nc2cc1N`, the activation was 94.8% (active). With `Cc1cc(=O)n(CC(=O)Nc2cccc([N+](=O)[O-])c2)c(-n2nc(C)cc2C)n1` the figure was 1.21%; with `CNCCCOc1cc2nc(N3CCCN(C)CC3)nc(NC3CCN(C)CC3)c2cc1OC`, -0.513%; with `O=[N+]([O-])c1ccc(/C=C/c2ccc3cccnc3c2)cc1`, -0.507%. With `Brc1cccc[n+]1Cc1cccc(C[n+]2ccccc2Br)c1` the figure was 0.0634%.
